Rab9 prom act – qHTS Assay for Rab9 Promoter Activators; AID 485297, 2010; Huh7 Rab9 promoter-luciferase reporter, luminescence, 24 h; actives 2.8% (n = 320,000); Potency, µM (series often up to 9.22 µM), inactives show top-dose activation, negative = inhibition, hits mostly activators; also: % of control where 0% means no effect; nearly all actives have a fitted effect of over 60% in size
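Cell-based reporter: Huh7 stable for Rab9 promoter-driven luciferase, plated in reduced-serum medium with 10% FBS at 1500 cells/well, compound-treated 24 h at 37 °C, luminescence read after 10 min reagent.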
SMN2 splice enh – qHTS Assay for Enhancers of SMN2 Splice Variant Expression | HEK293 SMN2-luciferase splicing reporter, luminescence, 30-36 h | Potency, µM (doses to about 46.1 µM), without a hit: at the highest dose activity change, positive = activation, usual class: activators | actives 2.8% (n = 210,000) | AID 1458, 2008; also: % of control where 0% means no effect; nearly all actives have a fitted effect of over 55% in size
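HEK293 cells carry an SMN2 […]–luciferase reporter in which exon 7 inclusion puts luciferase in frame. Cells were plated 10-12 h before compound addition, then incubated 30-36 h at 37C. ONE-Glo luminescence was read; sodium butyrate at 4.5 mM final served as control.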
FLuc counter – qHTS profiling assay for firefly luciferase inhibitor/activator using purifed enzyme and Km concentrations of substrates (counterscreen for miR-21 project); Potency, µM (top dose mostly 57.5 µM), for the others: at the highest dose activity change, negative = inhibition, usual class: inhibitors; actives 6.9% (n = 360,000); purified FLuc, Km substrates, luminescence inhibition;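 also: plate controls were vehicle for no effect and reference inhibitor for full effect; nearly all actives have a fitted effect of over 55% in size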
Target sequence (P08659 whole entry, looked up): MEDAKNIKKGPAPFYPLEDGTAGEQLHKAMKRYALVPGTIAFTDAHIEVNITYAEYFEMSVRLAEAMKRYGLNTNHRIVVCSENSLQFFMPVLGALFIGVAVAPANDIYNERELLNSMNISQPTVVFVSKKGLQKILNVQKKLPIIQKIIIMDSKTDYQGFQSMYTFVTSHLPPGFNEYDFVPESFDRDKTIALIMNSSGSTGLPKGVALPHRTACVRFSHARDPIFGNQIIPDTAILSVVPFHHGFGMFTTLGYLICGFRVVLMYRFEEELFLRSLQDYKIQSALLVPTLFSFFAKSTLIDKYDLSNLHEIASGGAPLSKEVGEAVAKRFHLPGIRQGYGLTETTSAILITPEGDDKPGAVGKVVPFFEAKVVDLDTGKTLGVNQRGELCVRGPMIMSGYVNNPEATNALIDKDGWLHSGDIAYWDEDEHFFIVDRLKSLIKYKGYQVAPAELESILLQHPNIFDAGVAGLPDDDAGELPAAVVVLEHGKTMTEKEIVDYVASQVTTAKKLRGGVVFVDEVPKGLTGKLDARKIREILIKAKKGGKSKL
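Purified P. pyralis luciferase (10nM final) with 10uM D-luciferin and 10uM ATP (Km levels) in 50mM Tris acetate pH 7.5, 10mM Mg acetate, 0.01% Tween-20, 0.05% BSA; qHTS 6-point titration, ~60 µM downward; luminescence read.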
ELG1 DNA repair – qHTS screen for small molecules that inhibit ELG1-dependent DNA repair in human embryonic kidney (HEK293T) cells expressing luciferase-tagged ELG1 | Potency, µM (doses to about 46.1 µM), for the others: top-dose activity change, negative = inhibition, hits mostly inhibitors | HEK293T ELG1-luciferase reporter, luminescence, 16 h; DNA damage induced by 5-fluorouridine | actives 2.3% (n = 330,000); also: % is scaled to controls: 0 for no effect and ±100 for the full control effect; nearly all actives have a fitted effect of over 55% in size
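Reporter activity after DNA damage by 5-fluorouridine is monitored. Compound-treated cells incubate 16 hr at 37 °C, then ONE-Glo is added for 30 min before luminescence reading.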
NPC1 promoter act – qHTS Assay for NPC1 Promoter Activators; Huh7 NPC1 promoter luciferase reporter, 24 h; Potency, µM (highest dose often 9.22 µM), inactives show top-dose activation, hits mostly activators; actives 2.4% (n = 320,000); also: % of control where 0% means no effect; nearly all actives have a fitted effect of over 60% in size
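Huh7 cells stably carrying NPC1 promoter–luciferase, plated in Opti-MEM with 10% FBS for 2 h, were exposed to compound in DMSO for 24 h at 37 °C; luciferase reagent was added for 10 min and luminescence read.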
ELG1 genotoxic – qHTS screen for small molecules that induce genotoxicity in human embryonic kidney (HEK293T) cells expressing luciferase-tagged ELG1 | HEK293T ELG1-luciferase reporter, luminescence, 16 h | Potency, µM (doses to about 46 µM), inactives show at the top dose activity change, positive = activation, hits mostly activators | actives 1.3% (n = 330,000) | AID 504466, 2011; also: % of control where 0% means no effect; nearly all actives have a fitted effect of over 60% in size
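HEK293T cells expressing luciferase-tagged ELG1 were exposed to compound or DMSO vehicle for 16 hr at 37 °C and 5% CO2. Luciferase activity was then measured with ONE-Glo after 30 min at room temperature.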
Active calls of the source: *; ? = inconclusive; · = no result given; [ ] = dose if it differs, or a comment. Rows were chosen to be rich in hits. Some 9.4% of all compounds tested hit in one or more screens of this group. Calls follow the shape of the dose curve; as a rule, active = well fitted curve in the direction sought with a large enough effect; inconclusive = small, poorly fitted or top-dose-only effect, or another doubt; inactive = no such curve, though single readings can be large; an effect the other way counts as inactive or inconclusive. Potency is read from the fitted curve at half-maximal effect.

SMILES | Rab9 prom act | SMN2 splice enh | FLuc counter | ELG1 DNA repair | NPC1 promoter act | ELG1 genotoxic
COc1ccc(NC(=O)[C@@H](c2ccccc2)N2Cc3ccccc3C2=O)cc1OC | · | 22% | 4% | · | · | ·
O=C1C2C3C=CC(C3)C2C(=O)N1/N=C/c1cc(Br)cc([N+](=O)[O-])c1O (stereo unspecified) | -5% | -16% | 19µM* | -2% | -4% | 11%
Cc1ccc(S(=O)(=O)Nc2ccc(O)c3ccccc23)c(C)c1 | 5% | · | -20% | 16µM* | -15% | -5%
Cc1ccc(OCn2c(=O)sc3ccccc32)cc1 | ? | ? | 24µM* | ? | ? | 16µM*
O=C(CSc1nc2ccccc2[nH]1)Nc1ccc2c(c1)OCCO2 | ? | -6% | 8.5µM* | ? | 18% | 4%
CC(Cc1cccs1)NC(=O)Nc1ccc(Cl)cc1 (stereo unspecified) | ? | 14% | 12µM* | ? | ? | 5.6µM*
Cc1cc2c([nH]c3ccccc32)c2c1OC(C)(C)C=C2 | 3.2µM* | · | 11µM* | ? | 3.2µM* | ?
O=c1[nH]c(SCc2ccc(Br)cc2)nc2c1CCCC2 | · | · | 1% | · | · | ·
CSc1cccc(NC(=O)C2CCCN(S(=O)(=O)c3ccc(F)cc3)C2)c1 (stereo unspecified) | -1% | -31% | 4% | 21µM* | 1% | -26%
Cc1c(Cl)cccc1NC(=O)c1cc2sccc2n1Cc1ccc(F)cc1 | · | 8% | 3% | · | · | ·
O=c1cc(CSc2ccccc2)[nH]c2ccccc12 | -1% | · | -3% | 12µM* | 1% | -9%
CCOC(=O)c1[nH]c(C)c(C(=O)Nc2ccccc2C)c1C | -32% | 28% | -6% | ? | -27% | ?
Cc1ccc2oc(/N=C(\N)NC(=O)C3CC3)nc2c1 | 0.45µM* | · | 0.85µM* | ? | 0.63µM* | ?
N#CCCCS(=O)(=O)c1nc2ccccc2s1 | · | 10% | · | · | · | ·
COc1ccc(N(C(=O)c2ccccc2)S(=O)(=O)c2ccc3c(c2)n(C)c(=O)n3C)cc1 | · | 14% | -1% | · | · | ·
CCCOc1ccc(CNC(=O)c2oc3ccc4c(c3c2C)C(=O)CC(C)(CC)O4)cc1 (stereo unspecified) | · | -23% | ? | · | · | ·
N/C(=N\OC(=O)c1ccc(F)cc1)c1ccccc1 | ? | 5% | 0.17µM* | ? | ? | ?
COc1cc(/C=C2\SC(=S)N(NC(=O)c3ccc(O)c(OC)c3)C2=O)ccc1O | -2% | · | 1.3µM* | ? | 0% | 22%
Cc1ccc(N2CC(C(=O)N3CCN(Cc4ccc5c(c4)OCO5)CC3)CC2=O)cc1 (stereo unspecified) | -3% | · | -3% | -9% | -1% | -5%
CN(C)/C=C/C(=O)c1cnc(-c2ccc(Cl)cc2)s1 | 0.5µM* | 10µM* | 2.7µM* | ? | 1µM* | ?
O=C(Nc1ccccc1C(=O)O)c1ccc2c(c1)C(=O)N(c1cccc([N+](=O)[O-])c1)C2=O | -7% | · | 27µM* | 1% | 1% | 0%
COc1ccc(C(C#N)N2N=C(C)CC2c2ccccc2)cc1 (stereo unspecified) | 1% | · | 4% | -2% | -1% | 0%
CCc1cc(C(=O)NNC(=S)Nc2cccc(C)c2)cs1 | 3.2µM* | 14µM* | 3.4µM* | ? | 3.5µM* | 13%
O=C(NCCSCc1ccccc1Cl)C1CCN(S(=O)(=O)Cc2ccccc2)CC1 | · | · | -6% | · | · | ·
COc1ccc(Cl)cc1C(=O)NC1=NCCS1 | 14% | · | ? | ? | 0% | 3%
SMILES | Rab9 prom act | SMN2 splice enh | FLuc counter | ELG1 DNA repair | NPC1 promoter act | ELG1 genotoxic
CC(C)Oc1ccc(C(=O)N/N=C/c2ccc(-c3ccc(S(=O)(=O)Nc4ncccn4)cc3)o2)cc1 | 10% | 7% | 27µM* | 13% | 7% | -1%
COC(=O)c1cc2oc3ccccc3c2n1Cc1c(F)cccc1Cl | · | 8% | -10% | · | · | ·
Cc1ccc(-n2nc(-c3ccccc3)cc2Nc2ccccc2N)cc1 | -1% | -3% | ? | -17% | 1% | -3%
COCC(C)n1c(C)cc(C(=O)CSc2nnc(N)s2)c1C (stereo unspecified) | 4µM* | ? | 8.5µM* | ? | ? | 8.2µM*
O=C(Nc1ccc(Oc2ccc(NC(=O)Nc3ccc([N+](=O)[O-])cc3)cc2)cc1)Nc1ccc([N+](=O)[O-])cc1 | -55% | · | -5% | -15% | -37% | -13%
CCOc1ccc(CNCc2c(C(=O)O)n(Cc3ccc(OC)cc3)c3ccccc23)cc1 | · | · | -13% | · | · | ·
Cc1nnsc1C(=O)NC1CCCc2c1cnn2-c1ccc(C(C)(C)C)cc1 (stereo unspecified) | -39% | · | ? | 2% | -44% | 3%
CC(=O)Nc1ccc(-c2csc(Nc3cc(C)ccn3)n2)cc1 | 11% | -58% | 15µM* | ? | ? | -14%
CCc1nnc(NC(=O)c2cc(-c3ccc(C)o3)nc3ccccc23)s1 | 2% | · | 11µM* | -26% | -1% | -1%
c1ccc2sc(SSc3nc4ccccc4s3)nc2c1 | · | 1% | · | · | · | ·
CC1(C)Oc2ccc(NC(=O)C3COc4ccccc4O3)cc2O1 (stereo unspecified) | 0.5µM* | -23% | 1.9µM* | ? | 1.6µM* | ?
CCN(C(=O)c1cn(-c2cccc(OC)c2)c(=O)c2ccccc12)c1ccccc1C | · | · | 4% | · | · | ·
COc1ccc(-c2nc3ccccc3n2Cc2ccccc2)cc1 | 5% | -30% | ? | -16% | -1% | 2%
CCCCCCSc1ccc(-c2nc3ccc(C)cn3c2NCc2ccccc2)cc1OC | 1% | · | -2% | ? | -2% | -3%
CCC(=O)Nc1nnc(CCc2ccccc2)s1 | 11% | ? | -7% | ? | -1% | 8%
Cc1ccc(Nc2nc(N/N=C/c3c[nH]c4ccccc34)nc(N3CCOCC3)n2)cc1 | 1% | 8% | ? | 16µM* | 0% | -8%
CCOc1ccc(OCC)c(NC(=O)c2csc3c2CCCC3)c1 | · | 19% | 1% | · | · | ·
O=C(NCCc1ccccc1)c1ccc([N+](=O)[O-])cc1 | 0.45µM* | 11µM* | 3µM* | ? | 0.4µM* | ?
COc1ccccc1N(CC(=O)Nc1ccc2c(c1)OCO2)S(=O)(=O)c1ccc(C)cc1 | · | 12% | -19% | · | · | ·
C(=N\NC1=Nc2cccc3cccc1c23)/c1ccccn1 | -23% | -44% | 1.5µM* | ? | -34% | ?
